According to PubChem BioAssay AID1159580 (chemical genetic matrix, 2015):
Several values for one entry are separate records, joined by “and”; a condition that tells them apart may be missing. Identical values can stand only once. In all, about 5,500 compounds went through this assay and about 2,000 (36%) were called active. Inconclusive results (about 18%) are left out. Rule as the data show it: active = normalized growth mostly below about 0.91 (no sharp cut-off); inconclusive = no clear call, values can overlap the other calls; inactive = mostly above about 0.92. This is one part of the list.

Assay: chemical genetic growth profiling, strain panel (AID 1159580);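 also: tested at 20 µM; growth read once vehicle control cultures reached saturation at 30 °C; 1 = growth at the plate median or of vehicle wells; lower values mean less growth of the strain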
Details: S. cerevisiae deletion strains, growth OD

Measured: normalized growth

CN(C)CC/C=C1/c2ccccc2COc2ccccc21
inactive: locus YAL021C, strain ccr4, active compounds read low 0.99 | locus YAL026C, strain drs2, active compounds read low 1.03 | locus YAL030W, strain snc1, active compounds read low 1.02 | locus YBL061C, strain skt5, active compounds read low 1.02 | locus YBR009C, strain hhf1, active compounds read low 1.01 | locus YBR021W, strain FUR4, active compounds read low 0.991 | locus YBR023C, strain chs3, active compounds read low 1.03 | locus YBR171W, strain sec66, active compounds read low 1.05 | locus YBR229C, strain ROT2, active compounds read low 1 | locus YBR231C, strain swc5, active compounds read low 1.04 | locus YBR279W, strain paf1, active compounds read low 1.01 | locus YCL011C, strain gbp2, active compounds read low 1.03 | locus YCL016C, strain dcc1, active compounds read low 1.02 | locus YCL029C, strain bik1, active compounds read low 1.02 | locus YCL069W, strain vba3, active compounds read low 1.03 | locus YCR088W, strain abp1, active compounds read low 1.03 | locus YDL005C, strain med2, active compounds read low 1.05 | locus YDL035C, strain GPR1, active compounds read low 1.03 | locus YDL040C, strain nat1, active compounds read low 1.02 | locus YDL074C, strain BRE1, active compounds read low 1.01 | locus YDL101C, strain DUN1, active compounds read low 1.02 | locus YDL134C, strain PPH21, active compounds read low 1.01 | locus YDL185W, strain tfp1, active compounds read low 1.03 | locus YDL192W, strain arf1, active compounds read low 1.03 | locus YDR001C, strain nth1, active compounds read low 1.01 | locus YDR069C, strain doa4, active compounds read low 1.02 | locus YDR101C, strain arx1, active compounds read low 0.992 | locus YDR137W, strain rgp1, active compounds read low 1.14 | locus YDR159W, strain sac3, active compounds read low 1.05 | locus YDR162C, strain NBP2, active compounds read low 1.02 | locus YDR195W, strain ref2 1.05 | locus YDR297W, strain sur2, active compounds read low 1.03 | locus YDR318W, strain mcm21, active compounds read low 1.02 | locus YDR334W, strain swr1, active compounds read low 1.02 | locus YDR335W, strain msn5, active compounds read low 1.02 | locus YDR388W, active compounds read low 1.03 | locus YDR392W, strain spt3, active compounds read low 0.987 | locus YDR502C, strain sam2, active compounds read low 1.02 | locus YEL003W, strain gim4, active compounds read low 1.03 | locus YEL037C, strain rad23, active compounds read low 1.02 | locus YEL061C, strain CIN8 (second series), active compounds read low 1.02 | locus YEL061C, strain CIN8, active compounds read low 1.01 | locus YER015W, strain faa2, active compounds read low 0.977 | locus YER016W, strain bim1, active compounds read low 1.01 | locus YER110C, active compounds read low 1.02 | locus YER111C, strain swi4, active compounds read low 1.03 | locus YER155C, strain BEM2 (second series), active compounds read low 1.01 | locus YER155C, strain BEM2, active compounds read low 1.01 | locus YER167W, strain BCK2, active compounds read low 1.01 | locus YFR010W, strain ubp6, active compounds read low 1.02 | locus YGL078C, strain dbp3, active compounds read low 1.01 | locus YGL086W, strain mad1, active compounds read low 1 | locus YGL167C, strain pmr1, active compounds read low 1.03 | locus YGL173C, strain kem1, active compounds read low 1.03 | locus YGL227W, strain vid30, active compounds read low 1.01 | locus YGL240W, strain doc1, active compounds read low 1 | locus YGL248W, strain PDE1, active compounds read low 1 | locus YGL253W, strain hxk2, active compounds read low 1.02 | locus YGR078C, strain PAC10, active compounds read low 1.01 | locus YGR135W, strain pre9, active compounds read low 1.03 | locus YGR229C, strain SMI1, active compounds read low 1.02 | locus YGR252W, strain gcn5, active compounds read low 0.972 | locus YHR013C, strain ard1, active compounds read low 0.983 | locus YHR027C, strain rpn1, active compounds read low 0.983 | locus YHR030C, strain SLT2, active compounds read low 1.02 and 1.03 | locus YHR079C, strain IRE1 (second series), active compounds read low 1.03 | locus YHR079C, strain IRE1, active compounds read low 1.06 | locus YHR094C, strain hxt1, active compounds read low 1.01 | locus YHR129C, strain ARP1, active compounds read low 1.01 | locus YHR142W, strain chs7, active compounds read low 1.02 | locus YHR200W, strain rpn10, active compounds read low 1.04 | locus YIL066C, strain RNR3, active compounds read low 1.02 | locus YIL073C, strain SPO22, active compounds read low 1.11 | locus YIL125W, strain kgd1, active compounds read low 1.01 | locus YIR030C, strain dcg1, active compounds read low 1.01 | locus YJL092W, strain hpr5, active compounds read low 1.03 | locus YJL095W, strain BCK1 (second series), active compounds read low 1.03 | locus YJL095W, strain BCK1, active compounds read low 0.992 and 1.03 | locus YJL115W, strain asf1, active compounds read low 1.03 | locus YJL129C, strain trk1, active compounds read low 1.06 | locus YJL134W, strain LCB3, active compounds read low 1.01 | locus YJL154C, strain vps35, active compounds read low 1.02 | locus YJL164C, strain tpk1, active compounds read low 1.02 | locus YJL166W, strain qcr8, active compounds read low 1.01 | locus YJL168C, strain set2, active compounds read low 1.01 | locus YJL187C, strain SWE1 (second series), active compounds read low 1.01 | locus YJR043C, strain POL32, active compounds read low 1.01 | locus YJR066W, strain TOR1, active compounds read low 0.931 | locus YKL009W, strain mrt4, active compounds read low 1.03
